PMC6579518

Assays:
[1] = molecular target: Cytoplasmic 60S subunit biogenesis factor REI1 (UniProt P38344); assay: cross-link between two proteins; cross-linking mass spectrometry
[2] = molecular target: Large ribosomal subunit protein eL18A (UniProt P0CX49); assay: as above
[3] = molecular target: Large ribosomal subunit protein eL19A (UniProt P0CX82); assay: as above
[4] = molecular target: Large ribosomal subunit protein uL2A (UniProt P0CX45); assay: as above
Large subunit GTPase 1 = Large subunit GTPase 1 (UniProt P53145); assay: as above
Chain of Large subunit GTPase 1 (P53145 whole entry): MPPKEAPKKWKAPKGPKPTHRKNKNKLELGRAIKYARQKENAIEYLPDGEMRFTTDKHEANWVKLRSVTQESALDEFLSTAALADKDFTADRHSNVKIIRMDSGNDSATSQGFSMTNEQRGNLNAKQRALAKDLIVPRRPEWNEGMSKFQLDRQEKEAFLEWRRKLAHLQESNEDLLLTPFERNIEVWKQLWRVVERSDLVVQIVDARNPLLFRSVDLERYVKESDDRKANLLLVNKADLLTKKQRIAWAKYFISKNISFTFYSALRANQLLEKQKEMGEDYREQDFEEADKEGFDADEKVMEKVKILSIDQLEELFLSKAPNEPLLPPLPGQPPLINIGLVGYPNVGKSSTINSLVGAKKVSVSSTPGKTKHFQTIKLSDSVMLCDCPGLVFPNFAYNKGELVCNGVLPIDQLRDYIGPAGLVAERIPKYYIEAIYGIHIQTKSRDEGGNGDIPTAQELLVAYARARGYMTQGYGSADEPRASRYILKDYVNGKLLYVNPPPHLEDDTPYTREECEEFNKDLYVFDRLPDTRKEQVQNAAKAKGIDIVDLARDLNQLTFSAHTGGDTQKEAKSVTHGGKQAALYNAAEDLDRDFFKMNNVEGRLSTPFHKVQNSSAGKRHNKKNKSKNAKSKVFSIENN

[5] = molecular target: Large ribosomal subunit protein eL20A (UniProt P0CX23); assay: as above
Chain of Large ribosomal subunit protein eL20A (P0CX23 whole entry): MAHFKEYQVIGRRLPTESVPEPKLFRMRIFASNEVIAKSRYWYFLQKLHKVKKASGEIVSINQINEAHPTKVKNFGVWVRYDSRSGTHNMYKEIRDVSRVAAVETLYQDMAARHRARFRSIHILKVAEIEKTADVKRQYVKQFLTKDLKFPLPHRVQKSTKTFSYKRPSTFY

[6] = molecular target: rRNA biogenesis protein RRP5 (UniProt Q05022); assay: as above
[7] = molecular target: Large ribosomal subunit protein eL32 (UniProt P38061); assay: as above
[8] = molecular target: Large ribosomal subunit protein eL37A (UniProt P49166); assay: as above
[9] = molecular target: Large ribosomal subunit protein uL13B (UniProt P26785); assay: as above
[10] = molecular target: Shuttling pre-60S factor ECM1 (UniProt P39715); assay: as above
[11] = molecular target: Nucleolar GTP-binding protein 1 (UniProt Q02892); assay: as above
Chain of Nucleolar GTP-binding protein 1 (Q02892 whole entry): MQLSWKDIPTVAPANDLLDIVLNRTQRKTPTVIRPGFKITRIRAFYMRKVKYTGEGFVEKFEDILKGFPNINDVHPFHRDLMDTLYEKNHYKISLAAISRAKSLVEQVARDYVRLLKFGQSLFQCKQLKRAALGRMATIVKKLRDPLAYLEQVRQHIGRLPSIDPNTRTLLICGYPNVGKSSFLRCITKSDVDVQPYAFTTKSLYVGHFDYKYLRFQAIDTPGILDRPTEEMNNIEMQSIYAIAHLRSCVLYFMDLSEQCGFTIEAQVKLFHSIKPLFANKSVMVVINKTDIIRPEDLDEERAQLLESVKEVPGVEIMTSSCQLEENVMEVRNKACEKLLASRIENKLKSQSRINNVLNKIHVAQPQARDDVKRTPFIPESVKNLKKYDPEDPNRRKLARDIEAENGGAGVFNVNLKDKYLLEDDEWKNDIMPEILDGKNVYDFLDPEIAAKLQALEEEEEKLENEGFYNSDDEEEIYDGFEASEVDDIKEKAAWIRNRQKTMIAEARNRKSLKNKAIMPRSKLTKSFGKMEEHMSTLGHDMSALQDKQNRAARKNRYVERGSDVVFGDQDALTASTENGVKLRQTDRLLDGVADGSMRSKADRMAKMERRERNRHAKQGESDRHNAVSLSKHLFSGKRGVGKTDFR

[12] = molecular target: Probable metalloprotease ARX1 (UniProt Q03862); assay: as above
Chain of Probable metalloprotease ARX1 (Q03862 whole entry): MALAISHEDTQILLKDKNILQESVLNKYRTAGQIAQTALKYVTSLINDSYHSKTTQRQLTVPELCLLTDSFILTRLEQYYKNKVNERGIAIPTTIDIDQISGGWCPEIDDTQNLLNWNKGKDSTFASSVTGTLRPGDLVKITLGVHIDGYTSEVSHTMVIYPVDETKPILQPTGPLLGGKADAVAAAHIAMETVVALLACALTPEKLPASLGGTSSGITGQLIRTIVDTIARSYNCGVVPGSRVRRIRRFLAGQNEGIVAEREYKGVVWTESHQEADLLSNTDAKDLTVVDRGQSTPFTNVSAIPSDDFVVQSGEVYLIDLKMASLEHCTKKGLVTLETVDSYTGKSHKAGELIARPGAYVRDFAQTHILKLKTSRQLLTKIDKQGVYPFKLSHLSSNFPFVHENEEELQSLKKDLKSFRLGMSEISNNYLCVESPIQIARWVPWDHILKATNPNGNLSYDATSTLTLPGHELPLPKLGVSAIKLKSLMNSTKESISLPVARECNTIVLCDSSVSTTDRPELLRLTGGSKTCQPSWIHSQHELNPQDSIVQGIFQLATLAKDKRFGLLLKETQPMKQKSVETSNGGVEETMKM

[13] = molecular target: Proteasome-interacting protein CIC1 (UniProt P38779); assay: as above
[14] = molecular target: Pumilio homology domain family member 6 (UniProt Q04373); assay: as above
UPF0642 protein YBL028C = UPF0642 protein YBL028C (UniProt P38202); assay: as above
Chain of UPF0642 protein YBL028C (P38202 whole entry): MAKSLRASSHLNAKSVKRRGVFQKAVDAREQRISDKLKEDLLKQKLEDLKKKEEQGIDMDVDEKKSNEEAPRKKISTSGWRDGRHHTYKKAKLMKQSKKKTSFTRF

[15] = molecular target: WD repeat-containing protein JIP5 (UniProt Q06214); assay: as above
Chain of WD repeat-containing protein JIP5 (Q06214 whole entry): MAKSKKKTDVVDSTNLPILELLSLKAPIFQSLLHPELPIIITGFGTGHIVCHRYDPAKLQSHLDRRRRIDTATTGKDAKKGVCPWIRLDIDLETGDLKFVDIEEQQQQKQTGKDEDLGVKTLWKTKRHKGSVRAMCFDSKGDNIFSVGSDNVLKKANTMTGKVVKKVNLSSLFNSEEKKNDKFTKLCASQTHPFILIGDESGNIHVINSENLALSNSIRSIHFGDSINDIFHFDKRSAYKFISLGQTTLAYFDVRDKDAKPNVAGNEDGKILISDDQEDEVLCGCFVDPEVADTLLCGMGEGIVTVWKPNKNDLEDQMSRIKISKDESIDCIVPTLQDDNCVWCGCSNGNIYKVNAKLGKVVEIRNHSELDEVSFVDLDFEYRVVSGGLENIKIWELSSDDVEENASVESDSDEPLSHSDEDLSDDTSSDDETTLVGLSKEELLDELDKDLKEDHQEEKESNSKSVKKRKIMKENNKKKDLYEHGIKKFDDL

[16] = molecular target: U3 small nucleolar RNA-associated protein 22 (UniProt P53254); assay: cross-link between two proteins; affinity purification or IP with mass spectrometry; cross-linking mass spectrometry
Chain of U3 small nucleolar RNA-associated protein 22 (P53254 whole entry): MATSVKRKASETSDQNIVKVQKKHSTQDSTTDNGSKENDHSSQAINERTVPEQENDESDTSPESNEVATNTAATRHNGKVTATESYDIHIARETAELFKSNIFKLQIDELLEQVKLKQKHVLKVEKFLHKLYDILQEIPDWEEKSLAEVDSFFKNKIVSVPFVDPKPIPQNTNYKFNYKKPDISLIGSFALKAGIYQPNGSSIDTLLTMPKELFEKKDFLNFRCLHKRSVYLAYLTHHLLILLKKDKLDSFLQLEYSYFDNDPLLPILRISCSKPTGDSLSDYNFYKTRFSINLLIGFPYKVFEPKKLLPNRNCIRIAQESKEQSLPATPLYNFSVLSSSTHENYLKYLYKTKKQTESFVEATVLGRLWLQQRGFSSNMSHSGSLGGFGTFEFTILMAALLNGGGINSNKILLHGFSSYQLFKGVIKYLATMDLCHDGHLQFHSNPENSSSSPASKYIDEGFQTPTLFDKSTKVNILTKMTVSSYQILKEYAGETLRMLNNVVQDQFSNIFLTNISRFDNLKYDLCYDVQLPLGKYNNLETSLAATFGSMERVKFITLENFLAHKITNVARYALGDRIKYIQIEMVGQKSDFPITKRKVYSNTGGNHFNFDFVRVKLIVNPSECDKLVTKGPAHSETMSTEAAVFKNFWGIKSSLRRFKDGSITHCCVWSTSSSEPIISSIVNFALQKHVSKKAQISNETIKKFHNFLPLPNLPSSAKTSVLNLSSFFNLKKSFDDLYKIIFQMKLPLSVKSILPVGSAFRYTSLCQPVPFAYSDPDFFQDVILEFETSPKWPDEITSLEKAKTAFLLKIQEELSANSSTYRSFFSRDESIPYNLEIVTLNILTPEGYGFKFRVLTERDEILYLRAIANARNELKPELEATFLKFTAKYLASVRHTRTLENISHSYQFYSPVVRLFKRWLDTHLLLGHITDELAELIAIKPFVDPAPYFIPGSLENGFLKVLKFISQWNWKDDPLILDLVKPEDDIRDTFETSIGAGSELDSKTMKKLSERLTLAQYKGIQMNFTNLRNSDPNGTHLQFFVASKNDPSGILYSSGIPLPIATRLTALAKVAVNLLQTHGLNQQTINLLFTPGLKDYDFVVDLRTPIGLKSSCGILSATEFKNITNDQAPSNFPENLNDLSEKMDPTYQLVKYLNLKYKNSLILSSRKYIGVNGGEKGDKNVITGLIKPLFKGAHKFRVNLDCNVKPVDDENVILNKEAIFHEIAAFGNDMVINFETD

Chain of Large ribosomal subunit protein eL43A, P0CX25 (P0CX25 whole entry): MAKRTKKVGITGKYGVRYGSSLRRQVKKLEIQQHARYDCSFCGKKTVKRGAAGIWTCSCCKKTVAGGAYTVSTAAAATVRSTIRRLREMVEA
Chain of Large ribosomal subunit protein eL18A (P0CX49 whole entry): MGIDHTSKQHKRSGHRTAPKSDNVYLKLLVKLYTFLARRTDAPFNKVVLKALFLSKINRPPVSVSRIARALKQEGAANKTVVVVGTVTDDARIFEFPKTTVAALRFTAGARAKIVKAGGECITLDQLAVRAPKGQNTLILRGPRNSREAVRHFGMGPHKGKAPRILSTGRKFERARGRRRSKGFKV
Chain of Large ribosomal subunit protein uL2A (P0CX45 whole entry): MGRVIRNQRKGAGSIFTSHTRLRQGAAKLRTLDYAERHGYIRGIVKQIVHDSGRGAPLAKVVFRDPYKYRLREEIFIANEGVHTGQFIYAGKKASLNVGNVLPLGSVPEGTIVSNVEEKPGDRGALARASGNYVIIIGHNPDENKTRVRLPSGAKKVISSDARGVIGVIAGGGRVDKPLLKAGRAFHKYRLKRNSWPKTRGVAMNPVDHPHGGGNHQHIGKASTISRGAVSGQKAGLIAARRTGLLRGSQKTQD
Chain of Large ribosomal subunit protein uL2A, P0CX45 (P0CX45 whole entry): as above
Chain of Large ribosomal subunit protein eL19A (P0CX82 whole entry): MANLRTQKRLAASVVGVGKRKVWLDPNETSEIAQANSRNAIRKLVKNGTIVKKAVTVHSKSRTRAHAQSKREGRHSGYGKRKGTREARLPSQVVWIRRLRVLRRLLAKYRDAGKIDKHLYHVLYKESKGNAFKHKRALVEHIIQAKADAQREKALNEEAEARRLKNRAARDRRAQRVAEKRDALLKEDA
Chain of Large ribosomal subunit protein eL29, P05747 (P05747 whole entry): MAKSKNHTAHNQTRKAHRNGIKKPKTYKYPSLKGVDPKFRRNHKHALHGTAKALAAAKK

Large ribosomal subunit protein eL24A, P04449
listed as a hit [1]: yes

Large ribosomal subunit protein eL29, P05747
listed as a hit [2]: yes

Large ribosomal subunit protein uL15, P02406
listed as a hit [2]: yes

Large ribosomal subunit protein eL43A, P0CX25
listed as a hit [3]: yes | listed as a hit [4]: yes | listed as a hit (Large subunit GTPase 1): yes

Ubiquitin-ribosomal protein eS31 fusion protein, P05759
listed as a hit [3]: yes

Large ribosomal subunit protein uL30A, P05737
listed as a hit [5]: yes | listed as a hit [6]: yes

Large ribosomal subunit protein eL33A, P05744
listed as a hit [5]: yes

27S pre-rRNA (guanosine(2922)-2'-O)-methyltransferase, P25582
listed as a hit [7]: yes

Large ribosomal subunit protein uL29A, P0CX84
listed as a hit [8]: yes

Large ribosomal subunit protein eL15A, P05748
listed as a hit [9]: yes

Large ribosomal subunit protein uL14A, P0CX41
listed as a hit [4]: yes

Large ribosomal subunit protein uL2A, P0CX45
listed as a hit (Large subunit GTPase 1): yes | listed as a hit [10]: yes

Pescadillo homolog, P53261
listed as a hit [11]: yes

Cytoplasmic 60S subunit biogenesis factor REI1, P38344
listed as a hit [12]: yes

Large ribosomal subunit protein uL24A, P05743
listed as a hit [12]: yes

Large ribosomal subunit protein uL13A, P26784
listed as a hit [13]: yes

Large ribosomal subunit protein uL5A, P0C0W9
listed as a hit [14]: yes

Large ribosomal subunit protein uL3, P14126
listed as a hit (UPF0642 protein YBL028C): yes

Large ribosomal subunit protein uL6A, P05738
listed as a hit (UPF0642 protein YBL028C): yes

Large ribosomal subunit protein uL1A, P0CX43
listed as a hit [15]: yes

Heat shock protein SSA1, P10591
listed as a hit [16]: yes
